A selection: hits, their analogues and other compounds. The true share with any hit is near 3.1%.
Caspase-7 inhib = caspase-7 (human) inhibition, allosteric or competitive | recombinant caspase-7, Ac-DEVD-AFC fluorescence rate | 75,000 compounds, 0.02% hits | P55210 | Potency, µM (highest dose often 57.5 µM), usual class: inhibitors; active = well fitted inhibition curve with a large enough effect in the main read-out, with a control signal flat, not every such curve was filed as active; inconclusive = small, poorly fitted or top-dose-only effect, or a change in a side signal
FLuc inh = firefly luciferase inhibition; P08659; purified firefly luciferase, luminescence, 8 min; Potency, µM (doses to about 57.1 µM), actives largely listed as inhibitors; 72,000 compounds, 2.2% hits; AID 411; note: nearly all actives have a fitted effect of over 40% in size
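Compounds were tested as concentration series (qHTS) against purified P. pyralis luciferase with luciferin and 10 uM ATP in 50 mM imidazole pH 7.2, 50 mM KCl, 7 mM MgCl2, 0.01% Tween 20, 0.05% BSA. Luminescence was read after 8 min at ambient temperature.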
Caspase-1 inhib = allosteric or competitive inhibitors of human caspase-1; 75,000 compounds, 0.03% hits; AID 900; P29466; Potency, µM (highest dose often 57.5 µM), most hits filed as inhibitors; Caspase-1 enzyme, Ac-WEHD-AFC fluorogenic rate
GBA mod = human lysosomal glucosylceramidase modulation. 48,000 compounds, 1.1% hits. AID 360. Potency, µM. P04062. purified enzyme, resorufin glucoside fluorescence (screen aimed at inhibitors), 20 min; in the data active = potency below about 15 µM; inconclusive = mostly about 16 µM to 33 µM;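 note: the screen sought inhibitors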
Target sequence (P04062 whole entry, looked up): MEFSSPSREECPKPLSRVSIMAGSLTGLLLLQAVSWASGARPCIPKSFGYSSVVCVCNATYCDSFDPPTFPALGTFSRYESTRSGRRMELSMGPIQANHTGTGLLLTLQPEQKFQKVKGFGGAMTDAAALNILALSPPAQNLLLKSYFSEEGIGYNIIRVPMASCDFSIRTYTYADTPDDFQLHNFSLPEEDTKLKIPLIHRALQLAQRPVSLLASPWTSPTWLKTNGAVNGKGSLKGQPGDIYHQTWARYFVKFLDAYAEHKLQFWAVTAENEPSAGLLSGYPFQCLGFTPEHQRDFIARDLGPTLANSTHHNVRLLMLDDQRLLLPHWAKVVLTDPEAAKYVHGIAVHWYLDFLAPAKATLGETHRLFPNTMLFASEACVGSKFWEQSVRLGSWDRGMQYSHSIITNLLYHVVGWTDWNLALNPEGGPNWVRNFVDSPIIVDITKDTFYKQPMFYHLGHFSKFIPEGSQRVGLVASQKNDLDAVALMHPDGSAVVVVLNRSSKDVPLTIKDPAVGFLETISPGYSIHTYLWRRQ
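Compounds titrated against 0.2 nM normal enzyme, 30 uM resorufin beta-D-glucopyranoside substrate, citrate/phosphate buffer with taurocholate and tween-20, pH 5.9. Reaction ran 20 min at room temperature; fluorescence (Ex 548/Em 600) gave AC50.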
Bst PK mod = modulators of Bacillus stearothermophilus pyruvate kinase | 51,000 compounds, 1.2% hits | Potency, µM | AID 361 | purified pyruvate kinase, luminescence ATP production; ribose 5-phosphate activator present at AC10; in the data active = potency below about 11 µM; inconclusive = mostly about 12 µM to 25 µM;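 the screen sought inhibitors and activators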
Of the large screens only hits and unclear results are named; the others gave an inactive call. Unless noted, calls come from the whole dose curve; as a rule, active = well fitted inhibition curve with a large enough effect; inconclusive = small, poorly fitted or top-dose-only effect; inactive = flat fitted curve, though single readings scatter.

Cc1ccnc(NC(=O)Nc2cccc(F)c2)c1	FLuc inh 3.16µM
O=C(Nc1ccc(Nc2ccccc2)cc1)c1ccco1	FLuc inh 13µM, GBA mod 3
Cc1cccc(Nc2nnc(SCc3cn4ccsc4n3)s2)c1	FLuc inh 31.6µM
OCCOCCNc1ncnc2c1cnn2-c1ccc(Cl)cc1	FLuc inh 10µM, Bst PK mod 11 (no result: Caspase-7 inhib, Caspase-1 inhib, GBA mod)
CCOC(=O)c1ccc(NC(=O)N2CCN(c3ccccn3)CC2)cc1	none
O=c1oc(-c2cccs2)nc2scc(-c3cccs3)c12	FLuc inh 12.6µM, Caspase-1 inhib inconclusive
COc1ccccc1C[C@@H](Cc1nc2ccccc2[nH]1)c1nc2ccccc2[nH]1	none (no result: Caspase-7 inhib, Caspase-1 inhib, GBA mod, Bst PK mod)
CC(C)Sc1nc2c(cnn2-c2ccccc2)c(=O)[nH]1	none (no result: GBA mod, Bst PK mod)
O=C(O)CCSc1nnc(-c2ccc3c(c2)OCO3)o1	none
COc1cc(NC(=O)c2ccccc2)cc(OC)c1	none
Cc1sc2ncnc(Sc3nnnn3-c3ccccc3)c2c1C	GBA mod 9.2
CC(=O)Nc1ccc(S(=O)(=O)Nc2ccc(NC(=O)c3ccco3)cc2)cc1	GBA mod 11
CC(NC(=O)C1CCN(c2nnc(-n3cccc3)s2)CC1)C12CC3CC(CC(C3)C1)C2 (centres undefined)	Bst PK mod 8.25 (no result: GBA mod)
COCCNc1ncnc2c1cnn2-c1ccc(Cl)cc1	FLuc inh 10µM, Bst PK mod 10 (no result: Caspase-7 inhib, Caspase-1 inhib, GBA mod)
O=S(=O)(NCc1ccccn1)c1cccc2cccnc12	none (no result: GBA mod, Bst PK mod)
O=C(O)c1cc(-c2ccco2)nc2ccccc12	none
COC(=O)/C=C\c1cc(O)ccc1O	none (no result: GBA mod, Bst PK mod)
O=[N+]([O-])c1ccc(Cl)c(CNc2ncnc3c2ncn3[C@@H]2CCCCO2)c1	none (no result: GBA mod, Bst PK mod)
O=C(Nc1ccc(O)c(C(=O)O)c1)c1ccc2c(c1)C(=O)N(CC1CCCO1)C2=O (centres undefined)	FLuc inh 13µM (no result: Bst PK mod)
Cc1occc1C(=O)Nc1ccc2c(c1)OCCO2	FLuc inh 20µM
CC1CCCCN1CCCNC(=O)c1ccc(Cc2nc3ccccc3[nH]2)cc1 (centres undefined)	none (no result: FLuc inh, GBA mod, Bst PK mod)
Fc1cc2nc(-c3ccncc3)[nH]c2cc1F	GBA mod 14
CCOC(=O)Cc1cc(=O)[nH]c(Nc2nc3ccccc3o2)n1	none (no result: FLuc inh, GBA mod, Bst PK mod)
CCCCOc1ccc(-c2nnc(-c3ccncc3)o2)cc1	Bst PK mod 5.57
CN1CCN(c2ccc(Cl)cc2NS(=O)(=O)c2ccccc2Cl)CC1	GBA mod 13
Cc1noc(NC(=O)Nc2ccccc2F)c1C#N	none (no result: GBA mod, Bst PK mod)
O=C(CSc1nc2ccccc2s1)c1sc2sc3ccccc3[n+]2c1O	none (no result: GBA mod, Bst PK mod)
CC(C)OC(=O)CN1CCN(S(=O)(=O)c2cc(Cl)ccc2Cl)CC1	none (no result: GBA mod)
CCSc1nnc(NC(=O)c2ccc(Br)s2)s1	GBA mod 1.03
CCCCCCCCC/C=C/CC1CC(=O)OC1=O (centres undefined)	none (no result: FLuc inh, GBA mod, Bst PK mod)
CN(C)c1ccc(NC(=O)CN2CCN(S(=O)(=O)c3cc(Cl)ccc3Cl)CC2)cc1	GBA mod inconclusive, Bst PK mod 9.45
CCN1CCN(C(=O)NC(C(=O)NC2C(=O)N3C(C(=O)O)=C(CSc4nnnn4C)CSC23)c2ccc(O)cc2)C(=O)C1=O (centres undefined)	none (no result: FLuc inh, GBA mod, Bst PK mod)
C=CC1=C(C)C2=NC1=CC1=NC(=CC3=NC(=CC4=NC(=C2)C(C)=C4CCC(=O)O)C(CCC(=O)O)=C3C)C(C=C)=C1C.[Zn]	none (no result: GBA mod, Bst PK mod)
COc1ccc(C2C3=C(N=C4SCC(=O)N42)c2ccccc2CC3)cc1OC (centres undefined)	none
O=C(O)c1ccc(C(=O)O)c(C(=O)Nc2ccc3c(c2)Cc2ccccc2-3)c1	none (no result: GBA mod, Bst PK mod)
O=C(Nc1ccc(OC(=O)c2cccs2)cc1)c1ccco1	FLuc inh 25µM
Cc1ccc(-n2c(C)cc(C(=O)CSc3nncs3)c2C)cc1	FLuc inh 25.1µM
CC1(C)S[C@@H]2[C@H](C(=O)O)N=C(Cc3ccccc3)N2[C@H]1C(=O)O	none (no result: GBA mod, Bst PK mod)
CCOc1ccc(-c2nnc(-c3ccncc3)o2)cc1	Bst PK mod 2.08
C=CCNC(=O)c1ccc(C)cc1Cl	none (no result: GBA mod, Bst PK mod)
O=C(Nc1ccc2c(c1)OCO2)c1cncc(Br)c1	none (no result: Caspase-7 inhib, Caspase-1 inhib, GBA mod)
Cc1nn(-c2ccccn2)c2nc(-c3cccs3)cc(C(=O)N3CCOCC3)c12	Bst PK mod 7.11
CCCCN(CCCC)S(=O)(=O)c1ccc(C(=O)Nc2nnc(COC)o2)cc1	GBA mod inconclusive
Cn1c(=O)c(C(=O)COC(=O)c2cc(-c3ccccc3)nc3ccccc23)c(N)n(Cc2ccccc2)c1=O	none (no result: FLuc inh, GBA mod, Bst PK mod)
O=C(Nc1ccc2c(c1)OCCO2)c1ccc(CN2CCOCC2)cc1	FLuc inh 16µM, GBA mod inconclusive (no result: Bst PK mod)
O=C(Cn1c(=O)oc2ccccc21)Nc1ccc(S(=O)(=O)N2CCCCC2)cc1	none
Cc1cc2nc(SC(C)C(=O)O)[nH]c2cc1C (centres undefined)	FLuc inh 10µM (no result: Bst PK mod)
CC1CCCC(NC(=O)C2CCN(S(=O)(=O)N3CCC4(CC3)OCCO4)CC2)C1C (centres undefined)	GBA mod 14
C=CCNC(=O)c1ccc(Cl)cc1Cl	Bst PK mod 7.33
Cc1ccc(Cn2nnc3c(=O)[nH]c(C4CCN(S(=O)(=O)c5cc(C)ccc5C)CC4)nc32)cc1	GBA mod inconclusive
FC(F)(F)c1ccccc1Cl	none (no result: FLuc inh, GBA mod, Bst PK mod)
CCCCCCN1CC(O)=C(c2nc3ccccc3[nH]2)C1=N	GBA mod 11
O=c1c(O)cc(C2Oc3cc(O)cc(O)c3CC2O)cc2c(C3Oc4cc(O)cc(O)c4CC3O)cc(O)c(O)c12 (centres undefined)	Caspase-1 inhib inconclusive (no result: FLuc inh, GBA mod, Bst PK mod)
COCCN(CCOC)c1ncnc2c1cnn2-c1ccc(Cl)cc1	none (no result: Bst PK mod)
CC1CCC2C(=O)N3C(CCC(C)C3c3ccc(-c4ccco4)cc3)C(=O)N2C1c1ccc(-c2ccco2)cc1 (centres undefined)	none (no result: FLuc inh, GBA mod, Bst PK mod)
CC(=O)c1n[nH]nc1NC(=O)c1ccccc1	none
O=C(NC1CC2CCCC(C1)N2C1CC1)NC12CC3CC(CC(C3)C1)C2 (centres undefined)	GBA mod 10.5
CCCCCSc1nc2c(cnn2-c2ccccc2)c(=O)[nH]1	GBA mod 13
CCC(C)N1CC(O)=C(c2nc3ccccc3[nH]2)C1=N (centres undefined)	FLuc inh inconclusive (no result: Caspase-7 inhib, GBA mod, Bst PK mod)
N=C1C(c2nc3ccccc3[nH]2)=C(O)CN1c1ccccc1	none (no result: Bst PK mod)
NNc1nncc2ccccc12	FLuc inh 3.98µM (no result: GBA mod, Bst PK mod)
COc1ccc2c3c(ccc2c1)N[C@H](C(=O)O)CC3	FLuc inh 3.16µM (no result: GBA mod, Bst PK mod)
CCc1nnc(NC(=O)c2ccc(S(=O)(=O)N(CC)Cc3ccccc3)cc2)o1	GBA mod 14
COC(=O)c1sccc1NC(=O)c1cc2c(s1)CCCC2	FLuc inh 20µM (no result: GBA mod, Bst PK mod)
COc1ccc(C)cc1-n1nnnc1SCc1cn2ccsc2n1	none
O=C(Nc1ccc2c(c1)OCCO2)c1cncc(Br)c1	FLuc inh 10µM
COc1c(F)c(F)c(C(=O)Nc2ccc(NC(=O)c3ccco3)cc2)c(F)c1F	GBA mod 1.5
COc1ccc(C2C3=C(N=C4SCC(=O)N42)c2ccccc2CC3)cc1 (centres undefined)	FLuc inh 25µM (no result: Bst PK mod)
Cc1cc(C(=O)Nc2cccc(O)c2)c(C)o1	none
COc1cc(=O)n(C)c2cc(N(C)C)ccc12	Bst PK mod 4.87 (no result: GBA mod)
Oc1cc2ccccc2cc1-c1n[nH]c(=S)o1	GBA mod 12.4

High-throughput results (PubChem)
